# According to PubChem BioAssay (EPA / NIEHS):
# Several values for one entry are separate records, joined by “and”; a condition that tells them apart may be missing. Identical values can stand only once. Some compounds were tested as several samples or in several runs, with calls that do not always agree. Activity calls are given as the source filed them. How the source made its calls: active means hit-call score of the fitted dose curve at least 0.9, where 1 is the maximum; inactive means score below 0.9.
# Read-out: Interleukin-8 (IL8), CXCL8 (gene 3576)
# Test: BSK_SAg_IL8: BioMAP Diversity Plus: SAg Assay for Interleukin-8 (IL8) Biomarker Activity (AID 2283094)
# Conditions: primary human HUVEC with PBMC; actives raise or lower the signal
# Procedure, shortened: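 Primary human endothelial cells with PBMC, exposed 24 h; IL-8 determined by ELISA, analysed bidirectionally relative to DMSO.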
Compound,outcome,AC50
CCCCC(CC)COC(=O)CCCCC(=O)OCC(CC)CCCC (configuration not stated),inactive,
CC(C)(C)c1cccc(C(C)(C)C)c1O,inactive,
CCCCCCCCCCCCN1CCCC1=O,,20 µM (active)
CC(O)CO (configuration not stated),inactive,
COc1ccc([N+](=O)[O-])cc1N,inactive,
CC(=O)CC(C)(C)O,inactive,
CCCCCCCCOC(=O)CCCCCCCCC(=O)OCCCCCCCC,inactive,
c1ccc2cc3c(ccc4ccccc43)cc2c1,inactive,
C[C@@H]1C[C@H]2[C@@H]3CCC4=CC(=O)C=C[C@]4(C)[C@@]3(F)[C@@H](O)C[C@]2(C)[C@@]1(O)C(=O)COP(=O)(O)O,inactive,6.07 µM (active)
Oc1cccc(O)c1,inactive,
c1ccc2c(c1)Cc1ccccc1-2,inactive,
CCN(CC)CCNc1ccc(CNC=O)c2sc3ccc(OC)cc3c(=O)c12,,20 µM (active)
CC#C[C@]1(O)CC[C@H]2[C@@H]3CCC4=CC(=O)CCC4=C3[C@@H](c3ccc(N(C)C)cc3)C[C@@]21C,inactive,
CCC(C)(C)C1CCC(O)CC1 (configuration not stated),inactive,
Cc1cc(C)c(O)c(C)c1,inactive,
C#C[C@]1(O)CC[C@H]2[C@@H]3CCC4=CC(=O)CC[C@@H]4[C@H]3CC[C@@]21C,inactive,
O=C(OCCOCCOC(=O)c1ccccc1)c1ccccc1,inactive,
CCCCC(CC)COC(=O)CCCCC(=O)OCc1ccccc1 (configuration not stated),inactive,
O=[N+]([O-])c1ccc(O)cc1,inactive,
NC(=O)N(O)[C@@H]1C=C[C@H](Oc2cccc(Oc3ccc(F)cc3)c2)C1,inactive,
NC(=O)N1C(=O)C(C(=O)c2cc(Cl)cs2)c2cc(F)c(Cl)cc21 (configuration not stated),inactive,
COC(=O)CCCCC(=O)OC,inactive,
CN(C)C=O,inactive,
O=c1c(-c2ccc(O)cc2)coc2cc(O)ccc12,inactive,
Cc1oc(-c2ccccc2)nc1CCOc1ccc(C[C@H](Nc2ccccc2C(=O)c2ccccc2)C(=O)O)cc1,,15.8 µM (active)
N#C[C@@H]1CC(F)(F)CN1C(=O)CNC1CC2CCC(C1)N2c1ncccn1 (some centres not stated),,7.82 µM (active)
c1ccc2c(c1)ccc1ccccc12,inactive,

# Read-out: not listed separately
# Test: BSK_SAg_Proliferation: Cell Proliferation Assessment in the BioMAP Diversity Plus: SAg Assay (AID 2283095);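 further: relative cell number as total protein by SRB absorbance in sub-confluent culture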
# Conditions: primary human HUVEC with PBMC
# Procedure, shortened: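 A human primary co-culture of umbilical vein endothelium and blood mononuclear cells receives compound; relative cell number is quantified at 96 h by SRB staining and 560 nm absorbance, with DMSO-referenced bidirectional curve fitting.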
Compound,outcome,AC50
CC(C)(C)CC(C)(C)c1ccc(O)c(-n2nc3ccccc3n2)c1,inactive,
OCCC(F)(F)C(F)(F)C(F)(F)C(F)(F)C(F)(F)C(F)(F)C(F)(F)C(F)(F)F,,20 µM (active) and 14.1 µM (active) and 10.9 µM (active)
CCCCC(CC)COC(=O)CCCCC(=O)OCC(CC)CCCC (configuration not stated),inactive,
CC(C)(C)c1cccc(C(C)(C)C)c1O,inactive,
CCCCCCCCCCCCN1CCCC1=O,,36.3 µM (active)
CC(O)CO (configuration not stated),inactive,
COc1ccc([N+](=O)[O-])cc1N,inactive,
CC(=O)CC(C)(C)O,inactive,
CCCCCCCCOC(=O)CCCCCCCCC(=O)OCCCCCCCC,inactive,
NCC(F)(F)C(F)(F)C(F)(F)C(F)(F)C(F)(F)C(F)(F)C(F)(F)F,inactive,43.6 µM (active)
c1ccc2cc3c(ccc4ccccc43)cc2c1,inactive,
C[C@@H]1C[C@H]2[C@@H]3CCC4=CC(=O)C=C[C@]4(C)[C@@]3(F)[C@@H](O)C[C@]2(C)[C@@]1(O)C(=O)COP(=O)(O)O,inactive,
Oc1cccc(O)c1,inactive,
c1ccc2c(c1)Cc1ccccc1-2,inactive,
CCN(CC)CCNc1ccc(CNC=O)c2sc3ccc(OC)cc3c(=O)c12,,7.57 µM (active)
CC#C[C@]1(O)CC[C@H]2[C@@H]3CCC4=CC(=O)CCC4=C3[C@@H](c3ccc(N(C)C)cc3)C[C@@]21C,,36.2 µM (active)
CCC(C)(C)C1CCC(O)CC1 (configuration not stated),inactive,
Cc1cc(C)c(O)c(C)c1,inactive,
C#C[C@]1(O)CC[C@H]2[C@@H]3CCC4=CC(=O)CC[C@@H]4[C@H]3CC[C@@]21C,inactive,
O=C(OCCOCCOC(=O)c1ccccc1)c1ccccc1,inactive,
CCCCC(CC)COC(=O)CCCCC(=O)OCc1ccccc1 (configuration not stated),inactive,
O=[N+]([O-])c1ccc(O)cc1,inactive,
C=C(C)C(=O)OCCC(F)(F)C(F)(F)C(F)(F)C(F)(F)C(F)(F)C(F)(F)F,inactive,11.2 µM (active)
NC(=O)N(O)[C@@H]1C=C[C@H](Oc2cccc(Oc3ccc(F)cc3)c2)C1,,20 µM (active)
NC(=O)N1C(=O)C(C(=O)c2cc(Cl)cs2)c2cc(F)c(Cl)cc21 (configuration not stated),,12.4 µM (active)
COC(=O)CCCCC(=O)OC,inactive,
CN(C)C=O,inactive,
